Screening results deposited in PubChem by several laboratories.
proKLK7 act – activates the human kallikrein-7 zymogen. P49862. purified proKLK7, EDANS-DABCYL substrate fluorescence; 100% is mature enzyme control, 0% vehicle. activation, % at 7 µM. 0.9% of 370,000 active;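 active = activation above the mean of all tested compounds plus 3 SD, computed per campaign excluding outliers beyond control limits, cut at about 13% in these data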
Target sequence (P49862 whole entry, looked up): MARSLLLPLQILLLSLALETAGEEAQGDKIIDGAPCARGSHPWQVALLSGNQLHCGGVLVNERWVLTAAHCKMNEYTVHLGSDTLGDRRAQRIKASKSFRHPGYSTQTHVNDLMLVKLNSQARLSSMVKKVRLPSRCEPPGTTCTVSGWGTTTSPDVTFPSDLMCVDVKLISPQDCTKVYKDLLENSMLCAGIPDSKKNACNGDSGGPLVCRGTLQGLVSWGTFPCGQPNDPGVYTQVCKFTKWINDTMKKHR
LEDGF integ inh – blocks HIV-1 LEDGF/p75-dependent DNA integration; TR-FRET IN-LEDGF/p75 DNA integration, Eu/Cy5; inhibition, % at 3.7 µM; 0.64% of 370,000 active;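 active = inhibition above the screen-wide mean plus 3 SD, cut at about 13% in these data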;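 also: signal is the Cy5 over europium emission ratio at 671 and 618 nm; 0% = plate median of compound wells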
Neddylation inh – cullin neddylation inhibition | 0.58% of 360,000 active | P61081+Q13564 | TR-FRET cullin neddylation, biochemical | AID 651699 | calls only at 25 µM; in the data active = inhibition above about 36%
MBD2 DNA inh – inhibitors of human MBD2 binding to methylated oligonucleotide; TR-FRET; inhibition, % at 4.4 µM; 0.31% of 370,000 active; in the data active = inhibition above about 13%
Rin1 Abl inh – blocks binding of human Rin1 to Abl; TR-FRET Rin1/Abl binding, biochemical; AID 588664; P00519+Q13671; inhibition, % at 7.35 µM; 0.4% of 360,000 active; in the data active = inhibition above about 5%, passing the limit was not always enough
UHRF1 MBD2 ctr – human UHRF1 methylated DNA binding inhibitors; Q96T88; UHRF1 binding to methylated oligo, TR-FRET; inhibition, % at 4.4 µM; 0.75% of 370,000 active; in the data active = inhibition above about 21%;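 also: UHRF1 SRA domain binding a hemimethylated CpG hairpin DNA probe; 0% = median of test compound wells and 100% = reference inhibitor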
The depositor's hits bear a star. The list is not random: actives were taken first. Their share in the collection is about 3.1%.

What do the screens show for `c1csc(CNc2ncnc3ccc(-c4ccc5c(c4)OCCO5)cc23)c1`?
proKLK7 act: 0; LEDGF integ inh: 3; Neddylation inh: active; MBD2 DNA inh: -3; Rin1 Abl inh: -1; UHRF1 MBD2 ctr: -2

What do the screens show for `CCOc1ccc(-c2nc3scc(-c4cccs4)c3c(=O)[nH]2)cc1`?
proKLK7 act: -1; LEDGF integ inh: -1; Neddylation inh: active; MBD2 DNA inh: 1; Rin1 Abl inh: 2; UHRF1 MBD2 ctr: 2

Results for CCN1CCN(c2c(Cl)cccc2NC(=O)c2ccco2)CC1 ?
proKLK7 act: -1; LEDGF integ inh: 5; Neddylation inh: inactive; MBD2 DNA inh: 11; Rin1 Abl inh: 1; UHRF1 MBD2 ctr: 23*

What do the screens show for `O=C(O)c1cc(S(=O)(=O)Nc2ccc3oc(=O)sc3c2)ccc1O`?
proKLK7 act: 0; LEDGF integ inh: 16*; MBD2 DNA inh: 1; UHRF1 MBD2 ctr: 2

What do the screens show for `CC(=O)c1ccc(OCc2cn(CC(=O)c3ccc(O)cc3)nn2)c(C)c1`?
proKLK7 act: 0; LEDGF integ inh: 3; Neddylation inh: inactive; MBD2 DNA inh: 11; Rin1 Abl inh: -2; UHRF1 MBD2 ctr: 23*

What do the screens show for `CCOc1ccccc1N1CCN(C(=O)[C@@H]2CCCN2C2=NS(=O)(=O)c3ccccc32)CC1`?
proKLK7 act: -1; LEDGF integ inh: -5; Neddylation inh: inactive; MBD2 DNA inh: 4; Rin1 Abl inh: 3; UHRF1 MBD2 ctr: 40*

What do the screens show for `CC1(C)CC(NC(=O)COc2ccc3c4c(c(=O)oc3c2)CCCC4)CC(C)(C)N1`?
proKLK7 act: 1; LEDGF integ inh: 1; Neddylation inh: active; MBD2 DNA inh: -2; Rin1 Abl inh: -1; UHRF1 MBD2 ctr: -6

How did CCN(CC)C(=O)Oc1ccc2c(c1)O/C(=C\c1ccco1)C2=O do in these assays?
proKLK7 act: 7; LEDGF integ inh: 2; Neddylation inh: inactive; MBD2 DNA inh: 4; Rin1 Abl inh: -1; UHRF1 MBD2 ctr: 5

Results for C[C@H]1CN([C@@H](C)CO)S(=O)(=O)c2ccc(C#CC3CC3)cc2O[C@@H]1CN(C)S(C)(=O)=O ?
proKLK7 act: 0; LEDGF integ inh: -3; Neddylation inh: inactive; MBD2 DNA inh: -4; Rin1 Abl inh: -4; UHRF1 MBD2 ctr: 2

How did C=CCNS(=O)(=O)c1cccc2cc(C(=O)O)c(O)cc12 do in these assays?
proKLK7 act: 27*; LEDGF integ inh: 1; MBD2 DNA inh: 0; Rin1 Abl inh: 0; UHRF1 MBD2 ctr: -2

What do the screens show for `COc1cccc(Nc2nc(C(N)C(C)C)cs2)n1` (stereo not drawn)?
proKLK7 act: 0; LEDGF integ inh: 1; Neddylation inh: inactive; MBD2 DNA inh: 6; Rin1 Abl inh: 0; UHRF1 MBD2 ctr: 3

How did CC(C)OC(=O)n1c(=S)oc2ccccc21 do in these assays?
proKLK7 act: 0; LEDGF integ inh: -3; Neddylation inh: inactive; MBD2 DNA inh: -8; Rin1 Abl inh: -2; UHRF1 MBD2 ctr: 0

How did CCCN(C)C1CN(Cc2cn(Cc3ccc(Cl)cc3)nn2)S(=O)(=O)C1 (stereo not drawn) do in these assays?
proKLK7 act: 0; LEDGF integ inh: 7; Neddylation inh: inactive; MBD2 DNA inh: 1; UHRF1 MBD2 ctr: 13

What do the screens show for `CC(C)CCn1c(SCC(=O)Nc2ccccc2C(F)(F)F)nc2nccnc2c1=O`?
proKLK7 act: 0; LEDGF integ inh: 5; Neddylation inh: inactive; MBD2 DNA inh: 5; Rin1 Abl inh: 3; UHRF1 MBD2 ctr: 22*

What do the screens show for `O=C(CCCN1CC=C(n2c(=O)[nH]c3ccccc32)CC1)c1ccc(F)cc1`?
proKLK7 act: 0; LEDGF integ inh: -2; Neddylation inh: inactive; MBD2 DNA inh: 2; Rin1 Abl inh: 2; UHRF1 MBD2 ctr: 23*

How did COCCNC(=O)/C(C#N)=C/c1ccc(-c2ccc(S(=O)(=O)N3CCOCC3)cc2)o1 do in these assays?
proKLK7 act: 2; LEDGF integ inh: 0; Neddylation inh: inactive; MBD2 DNA inh: -5; Rin1 Abl inh: -6; UHRF1 MBD2 ctr: 69*

Results for CCC/C=C/c1ccc(CN2C(C)C(=O)N(Cc3cn(CCC4OCCO4)nn3)CCS2(=O)=O)cc1 (stereo not drawn) ?
proKLK7 act: 0; LEDGF integ inh: -1; Neddylation inh: inactive; MBD2 DNA inh: -1; Rin1 Abl inh: -1; UHRF1 MBD2 ctr: 0

How did c1ccc(-c2ccc(CNc3nc(-c4ccccn4)nnc3-c3ccccc3)cc2)cc1 do in these assays?
LEDGF integ inh: -3; MBD2 DNA inh: 2; UHRF1 MBD2 ctr: -2
